Hits are enriched below; roughly 4.5% of the tested compounds scored in any of these assays.
DAX1 inh-1 = DAX1 (NR0B1) inhibition, primary screen; HEK293T StAR-luciferase reporter, SF-1/DAX-1 repression relief; inhibition, % at 6.8 µM; 370,000 tested, 1.1% active;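 active = inhibition above the mean over all tested compounds plus 3 SD, cut at about 3.6% in these data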;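 note: 0% = DAX-1 cells with DMSO and 100% = cells lacking DAX-1 with DMSO; higher inhibition means more luminescence from relief of DAX-1 repression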
GAA850 FXN act = frataxin GAA850 promoter activation. HEK293 lucGAA850 FXN promoter luciferase reporter, 24 h; percent of 10 µM SAHA response. activation, % at 6 µM. 360,000 tested, 0.56% active. AID 540364;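 active = activation above the average of all compounds screened plus 3 SD, cutoff fixed separately per campaign, cut at about 7.5% in these data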;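 note: 0% = DMSO wells and 100% = 10 µM SAHA wells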
hgDAF12 agonist = agonists of H. glycines DAF-12 nuclear receptor; HEK293 GAL4-hgDAF12 UAS-luciferase reporter, agonist luminescence; normalized to butyrate control; activation, % at 6.8 µM; 370,000 tested, 1.8% active; AID 687014;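 active = activation above a cutoff set at the mean of all screened compounds plus 3 SD, cut at about 10% in these data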;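 note: 0% = DMSO wells and 100% = sodium butyrate wells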
DAX1 inh-2 = NR0B1 (DAX1) inhibition. HEK293 Gal4-DAX1 luciferase reporter, luminescence. inhibition, % at 6.75 µM. 340,000 tested, 0.99% active;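 active = inhibition above the mean over all tested compounds plus 3 SD, cut at about 4.2% in these data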;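 note: 0% = DAX1-transfected cells with DMSO and 100% = empty-vector control cells with DMSO; inhibition shows as a rise in luminescence from relieved DAX1 repression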
Target sequence (P51843 207-470 limits assumed): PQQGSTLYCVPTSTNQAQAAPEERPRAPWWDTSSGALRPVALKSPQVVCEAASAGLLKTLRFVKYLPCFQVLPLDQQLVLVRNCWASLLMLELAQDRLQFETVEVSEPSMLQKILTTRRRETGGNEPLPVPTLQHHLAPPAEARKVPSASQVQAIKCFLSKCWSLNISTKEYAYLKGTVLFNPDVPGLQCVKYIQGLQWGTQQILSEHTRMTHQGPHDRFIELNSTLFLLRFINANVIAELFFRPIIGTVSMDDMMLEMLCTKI
ssDAF-12 act = activators of S. stercoralis DAF-12 nuclear receptor; HEK293 ssDAF-12/GRIP1 lit1-tk-luc reporter, luminescence; % of 3 µM dafachronic acid response; activation, % at 6.8 µM; 370,000 tested, 1% active; AID 652126;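 active = activation above the mean over all tested compounds plus 3 SD, cut at about 0.9% in these data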;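 note: 0% = DMSO-only wells and 100% = 3 µM delta7-dafachronic acid wells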
hcDAF12 agonist = H. contortus DAF-12 activation, primary screen; 370,000 tested, 1.4% active; AID 652067; activation, % at 6.8 µM; HEK293 hcDAF-12 lit1-tk-luc reporter, luminescence; 0% DMSO, 100% Δ7-dafachronic acid;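 active = activation above the mean of all tested compounds plus 3 SD, cut at about 5.5% in these data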;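 note: 100% = response to 3 µM Δ7-dafachronic acid high control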
Starred values were filed as active, the others as inactive.

What do the screens show for `COc1cccc(C(=O)NC2=NCCS2)c1`?
DAX1 inh-1: 3.0; GAA850 FXN act: 3.0; hgDAF12 agonist: 10.6*; DAX1 inh-2: 1.9; ssDAF-12 act: 0.8; hcDAF12 agonist: 4.9

What do the screens show for `O=C(Nc1ccccc1Br)c1cc(=O)c2ccccc2o1`?
DAX1 inh-1: 1.6; GAA850 FXN act: 3.8; hgDAF12 agonist: 10.9*; DAX1 inh-2: 4.2; ssDAF-12 act: 0.6; hcDAF12 agonist: 1.0

What do the screens show for `N#C/C(=N\Nc1ccccc1F)C(=N)N1CCCCC1`?
DAX1 inh-1: 2.7; GAA850 FXN act: 4.9; hgDAF12 agonist: 11.1*; DAX1 inh-2: 2.1; ssDAF-12 act: 0.2; hcDAF12 agonist: 5.1

What do the screens show for `COc1ccc(NC(=S)Nc2ccc3snnc3c2)cc1`?
DAX1 inh-1: 1.8; GAA850 FXN act: 3.9; hgDAF12 agonist: 5.1; DAX1 inh-2: 0.9; ssDAF-12 act: 0.0; hcDAF12 agonist: 3.3

What do the screens show for `O=C(c1cc(-c2ccc(F)cc2)on1)N1CCOCC1`?
DAX1 inh-1: 2.0; GAA850 FXN act: 3.4; hgDAF12 agonist: 12.9*; DAX1 inh-2: -0.1; ssDAF-12 act: 0.3; hcDAF12 agonist: 3.1

How did COc1ccc(CNC(=O)[C@@H](NC(=O)C2CCN(C(=O)[C@@H](N)CC(C)C)CC2)C(C)C)cc1 do in these assays?
DAX1 inh-1: 1.3; GAA850 FXN act: 1.5; hgDAF12 agonist: 1.6; DAX1 inh-2: 3.0; ssDAF-12 act: -0.3; hcDAF12 agonist: 1.6

How did Cc1ccc(C=Nc2ccccc2C(=O)Nc2ccccc2)cc1 do in these assays?
DAX1 inh-1: -0.5; GAA850 FXN act: 2.0; hgDAF12 agonist: -1.3; DAX1 inh-2: -0.1; ssDAF-12 act: -1.1; hcDAF12 agonist: -0.4

Results for COCc1cc(N2CCNC[C@@H]2C)ccc1N1CCN(Cc2ccccc2)[C@H](C)C1 ?
DAX1 inh-1: 0.1; hgDAF12 agonist: 0.4; ssDAF-12 act: -1.5; hcDAF12 agonist: -0.9

Results for Brc1cccc(-c2nc3c4ccccc4ccn3c2Cc2ccsc2)c1 ?
DAX1 inh-1: 2.2; hgDAF12 agonist: 5.1; ssDAF-12 act: 1.8*; hcDAF12 agonist: 3.6

What do the screens show for `O=C(Oc1cccc(-c2cnc3ccccc3n2)c1)c1ccco1`?
DAX1 inh-1: 2.2; GAA850 FXN act: 2.3; hgDAF12 agonist: 10.3; DAX1 inh-2: 3.3; ssDAF-12 act: 0.7; hcDAF12 agonist: 6.5*

How did Cc1csc(SCC(=O)N(C)CC(=O)Nc2ccc(F)cc2)n1 do in these assays?
GAA850 FXN act: -0.7; DAX1 inh-2: 1.5

Results for Fc1ccc(Cn2ccc(-c3cnc(-c4ccccc4)s3)n2)cc1 ?
DAX1 inh-1: -0.6; GAA850 FXN act: 4.4; hgDAF12 agonist: 4.1; DAX1 inh-2: 0.1; ssDAF-12 act: -1.3; hcDAF12 agonist: 1.5

Results for c1ccc(SCCOCCN2CCc3ccccc3C2)cc1 ?
DAX1 inh-1: 0.8; GAA850 FXN act: 0.6; hgDAF12 agonist: 2.6; DAX1 inh-2: 0.5; ssDAF-12 act: -0.8; hcDAF12 agonist: 6.3*

What do the screens show for `COC(=O)C1C(=O)c2c([nH]c(C(=O)OC3CCCC3)c2C)CC1C` (stereo unspecified)?
DAX1 inh-1: 3.3; GAA850 FXN act: 4.8; hgDAF12 agonist: 8.9; DAX1 inh-2: 2.1; ssDAF-12 act: 0.1; hcDAF12 agonist: 6.0*

How did COc1cc(C)ccc1OCC(=O)NC1CCCCCC1 do in these assays?
DAX1 inh-1: 4.3*; GAA850 FXN act: 3.6; hgDAF12 agonist: 8.1; DAX1 inh-2: 0.9; ssDAF-12 act: -0.7; hcDAF12 agonist: -0.4

What do the screens show for `Cc1cccc(NC(=O)CN2CCN(C(=O)c3ccc(-c4nc5ccccc5s4)o3)CC2)c1C`?
DAX1 inh-1: 4.0*; GAA850 FXN act: 3.8; hgDAF12 agonist: 2.6; DAX1 inh-2: 0.6; ssDAF-12 act: -0.7; hcDAF12 agonist: -0.4

Results for CCOC(=O)c1c(NC(=O)c2nn(CC)cc2Br)sc(C)c1C ?
DAX1 inh-1: 0.4; GAA850 FXN act: 2.9; hgDAF12 agonist: 0.1; DAX1 inh-2: -0.9; ssDAF-12 act: -1.3; hcDAF12 agonist: 3.0

How did COC(=O)[C@]12C[C@H](CC(=O)NCC3CCCCC3)C(=O)N(Cc3cccc4ccccc34)C1=C[C@H](C1CCCC1)O[C@@H]2C do in these assays?
DAX1 inh-1: -0.1; hgDAF12 agonist: 6.4; ssDAF-12 act: 0.4; hcDAF12 agonist: 1.4

How did COc1cc(/C=C/c2ccc3cccc(O)c3n2)ccc1O do in these assays?
DAX1 inh-1: 0.1; GAA850 FXN act: 4.6; hgDAF12 agonist: 7.8; DAX1 inh-2: 1.0; ssDAF-12 act: -0.7; hcDAF12 agonist: -0.2

Results for C/C(=N\NC(=O)c1ccco1)c1cc2ccccc2o1 ?
DAX1 inh-1: 0.8; GAA850 FXN act: 7.6; hgDAF12 agonist: 8.2; DAX1 inh-2: 1.9; ssDAF-12 act: -0.2; hcDAF12 agonist: 3.3

Results for CC(Oc1ccc2ccc(=O)oc2c1)C(=O)NCC1CCC(C(=O)O)CC1 (stereo unspecified) ?
DAX1 inh-1: 1.2; GAA850 FXN act: 0.9; hgDAF12 agonist: -2.3; DAX1 inh-2: 4.7*; ssDAF-12 act: -0.1; hcDAF12 agonist: -0.7

Results for COc1cc(C=Nn2c(-c3cc(-c4ccccc4)n[nH]3)n[nH]c2=S)ccc1OC(C)=O ?
DAX1 inh-1: -0.9; hgDAF12 agonist: 3.8; ssDAF-12 act: -1.9; hcDAF12 agonist: -2.3

What do the screens show for `CCOc1ccc(-n2c(=O)c3ccccc3c3ccccc3c2=O)cc1`?
DAX1 inh-1: 0.0; GAA850 FXN act: -0.1; hgDAF12 agonist: -0.3; DAX1 inh-2: 4.9*; ssDAF-12 act: -1.2; hcDAF12 agonist: -0.4

Results for O=c1c(C=NCc2ccccc2)c(NCc2ccccc2)nc2ccccn12 ?
DAX1 inh-1: -0.6; GAA850 FXN act: 2.8; hgDAF12 agonist: -0.8; DAX1 inh-2: 4.5*; ssDAF-12 act: -1.2; hcDAF12 agonist: 0.2

What do the screens show for `COC1C(O)CCC2(CO2)C1C1(C)OC1CC=C(C)C` (stereo unspecified)?
DAX1 inh-1: -1.9; hgDAF12 agonist: 1.9; ssDAF-12 act: -1.7; hcDAF12 agonist: -2.3

What do the screens show for `CCc1nc(SCC(=O)Nc2cc(C)on2)c2c(C)c(C)sc2n1`?
DAX1 inh-1: -0.2; GAA850 FXN act: -1.0; hgDAF12 agonist: -1.4; DAX1 inh-2: 5.7*; ssDAF-12 act: -0.3; hcDAF12 agonist: -1.9
